From PubChem BioAssay (NCATS) come the findings set out here.

The test system of one assay is PC49. Nature of the assay: qHTS profiling for inhibitors of Plasmodium falciparum proliferation (AID 504749). To be noted: P. falciparum in erythrocytes, SYBR Green DNA, 72 h; series mostly up to 28.7 µM. A digest of the protocol:
(§1)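 Quantitative HTS: compounds pinned into medium, infected erythrocytes added (0.3% parasitemia, 2.5% hematocrit), 72 h culture at 37 C under 5% CO2. Saponin/Triton lysis with SYBR Green I, overnight RT, then fluorescence read.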
For orientation: Quantitative high-throughput screening tests each substance at several concentrations.

Another assay has as its system SC27B. The assay is described as above. The settings on record: P. falciparum in erythrocytes, SYBR Green DNA, 72 h; series mostly up to 28.7 µM. A digest of the protocol:
as §1

For a further assay, the system named is TAB109. The assay is described as above. The settings on record: P. falciparum in erythrocytes, SYBR Green DNA, 72 h; series mostly up to 28.7 µM. A digest of the protocol: as §1
In a further assay the test system is TAB113. The assay is described as above. To be noted: P. falciparum in erythrocytes, SYBR Green DNA, 72 h; series mostly up to 28.7 µM. The procedure, abridged: as §1
The subject of a further assay is TAB165. The description is as above. To be noted: P. falciparum in erythrocytes, SYBR Green DNA, 72 h; series mostly up to 28.7 µM. The procedure, abridged: as §1
A further assay relates to W2. Described as above. To be noted: P. falciparum in erythrocytes, SYBR Green DNA, 72 h; series mostly up to 28.7 µM. A digest of the protocol:
as §1

For the next assay, the system named is CRL-7250. Nature of the assay: Cytotoxic Profiling of Annotated Libraries Using Quantitative High-Throughput Screening (AID 1296008). On max response: on the % scale 0 is the no-effect control and ±100 the full control effect. To be noted: Five cell lines viability, CellTiter-Glo ATP luminescence, 48-72 h; max response: stronger effect = lower value. A digest of the protocol:
(§2)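 Compounds were pin-transferred onto cells and incubated 48 or 72 hr at 37 degree Celsius, 95% humidity. CellTiter-Glo was added, plates sat 10 min at room temperature, then ATP-coupled luminescence was imaged as the viability read-out.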
For orientation: Cellular ATP, detected with luciferase, serves as a proxy for viable cell number.

In the next assay the test system is HEK293. Described as above. The settings on record: Five cell lines viability, CellTiter-Glo ATP luminescence, 48-72 h; max response: stronger effect = lower value. The procedure, abridged: as §2
In assay [1] the test system is HaCat. The assay is described as above. The settings on record: Five cell lines viability, CellTiter-Glo ATP luminescence, 48-72 h; max response: stronger effect = lower value. A digest of the protocol:
as §2

In a further assay the test system is KB-3-1. Described as above. The settings on record: Five cell lines viability, CellTiter-Glo ATP luminescence, 48-72 h; max response: stronger effect = lower value. A digest of the protocol:
as §2

Assay [2] concerns NIH3T3. Described as above. The settings on record: Five cell lines viability, CellTiter-Glo ATP luminescence, 48-72 h; max response: stronger effect = lower value. A digest of the protocol: as §2
For assay [3], the system named is HACAT. Nature of the assay: qHTS assay to identify novel small-molecules to repurpose for Merkel cell carcinoma treatment (AID 1296009). The settings on record: MCC and control cell lines, CellTiter-Glo viability, 72 h. The procedure, abridged:
(§3)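 Viability readout: ATP luminescence (CellTiter-Glo) after 72 hr drug exposure at 37 degree celsius. Dose-response format was 8 points for NPC and 11 points for MIPE; data normalized to in-plate controls.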

The next assay concerns MCC-13. The assay is described as above. The settings on record: MCC and control cell lines, CellTiter-Glo viability, 72 h; series mostly up to 46 µM. A digest of the protocol: as §3
The next assay concerns MKL-1. The description is as above. To be noted: MCC and control cell lines, CellTiter-Glo viability, 72 h; series mostly up to 46 µM. A digest of the protocol:
as §3

For another assay, the system named is MKL-2. The assay is described as above. The settings on record: MCC and control cell lines, CellTiter-Glo viability, 72 h; series mostly up to 46 µM. The procedure, abridged:
as §3

The subject of the next assay is UISO. The description is as above. The settings on record: MCC and control cell lines, CellTiter-Glo viability, 72 h; series mostly up to 46 µM. The procedure, abridged:
as §3

The next assay concerns WaGa. Described as above. To be noted: MCC and control cell lines, CellTiter-Glo viability, 72 h; series mostly up to 46 µM. A digest of the protocol:
as §3

A further assay has as its system HEK293T. The description is as above. To be noted: MCC and control cell lines, CellTiter-Glo viability, 72 h. The procedure, abridged: as §3
Assay [4] has as its system NIH3T3. Described as above. The settings on record: MCC and control cell lines, CellTiter-Glo viability, 72 h. A digest of the protocol: as §3
The test system of another assay is MCC-26. The assay is described as above. The settings on record: MCC and control cell lines, CellTiter-Glo viability, 72 h; series mostly up to 46 µM. The procedure, abridged:
as §3

Setting [5] is: at 44.8 µM (top of the series) unless noted.

Several values for one entry are separate records, joined by “and”; a condition that tells them apart may be missing. Equal entries are not always repeated. Inconclusive results are not listed. More than one record can exist for a structure, and the calls need not agree. Activity calls are given as the source filed them. The call rests on the fitted dose curve; in most records, active means well fitted inhibition curve with a large enough effect; inconclusive means small, poorly fitted or top-dose-only effect; inactive means flat fitted curve, though single readings scatter.
Further: nearly all actives have a fitted effect of over 60% in size.
Potency means the concentration at half of the fitted maximal effect.

Turning to `CC(C)NCC(O)c1ccc(NS(C)(=O)=O)cc1` (centres undefined), the Potency result in the assay with PC49, with SC27B, with TAB109, with TAB113, with TAB165 and with W2 was “inactive” throughout. Moreover, the Potency result in the assay on MCC-13, in the assay on MKL-1, in the assay with MKL-2, with UISO and in the assay with WaGa was “inactive” throughout. Besides, the compound was called inactive in the assay with CRL-7250, in the assay on HaCat [1] and with HACAT [3] (setting [5]). The max response is 0.785% (inactive) in the assay with HEK293; 2.03% (inactive) and 6.79% (inactive) in the assay on KB-3-1; 4.22% (inactive) in the assay on NIH3T3 [2].

On to `CC(C)C1CCC(C(=O)N[C@H](Cc2ccccc2)C(=O)O)CC1` (some centres undefined), for which the max response is -2.02% (inactive) and -1.93% (inactive) with CRL-7250; -0.795% (inactive) and -11.5% (inactive) in the assay with HEK293; -8.21% (inactive) and -7.47% (inactive) with HaCat [1]; 4.69% (inactive) and 4.96% (inactive) in the assay with KB-3-1; 0.816% (inactive) and -0.595% (inactive) with NIH3T3 [2]. The Potency result with MCC-13, in the assay on MKL-1, with MKL-2, with UISO and in the assay on WaGa was “inactive” each time.

Turning to `N[C@@H](C(=O)N[C@@H]1C(=O)N2C(C(=O)O)=C(Cl)CS[C@H]12)c1ccccc1`, the Potency entry in the assay on PC49, with SC27B, in the assay on TAB109, in the assay on TAB113, in the assay on TAB165 and in the assay with W2 was “inactive” throughout. For the same compound, the Potency entry in the assay on MCC-13, with MKL-1, in the assay with MKL-2, in the assay on UISO and with WaGa was “inactive” each time. Also, the max response with CRL-7250 was 3.96% (inactive) and -9.13% (inactive); in the assay with KB-3-1, 16.8% (inactive) and 8.23% (inactive). Also, the result in the assay on HEK293, in the assay with HaCat [1], with NIH3T3 [2], in the assay on HACAT [3] (at 9.27 µM (top of the series)), in the assay on HACAT [3] (at 44.8 µM (top of the series)) and in the assay with HEK293T (at 9.27 µM (top of the series)) was inactive. For the same compound, the outcome in the assay on HEK293T (at 44.8 µM (top of the series)), with NIH3T3 [4] (at 9.27 µM (top of the series)) and in the assay on NIH3T3 [4] (at 44.8 µM (top of the series)) was inactive.

Take `CCCCOc1ccc(CC(=O)NO)cc1`: the Potency entry in the assay with PC49, in the assay with MCC-13 and with MCC-26 was “inactive” throughout. The Potency in the assay on TAB109 was 2.24 µM (active); with TAB165, 3.16 µM (active); in the assay with W2, 572 nM (active); in the assay with NIH3T3 [2] it was 23.7 µM (active); with UISO, 16.8 µM (active). The max response in the assay on CRL-7250 is -23.3% (inactive); in the assay on HEK293, -50.4% (inactive); with KB-3-1, -6.89% (inactive); with NIH3T3 [2] it was -7.85% (inactive). The call in the assay with KB-3-1 was inactive.

In the case of `COc1cnc(NS(=O)(=O)c2ccc(N)cc2)nc1`, the Potency result in the assay with PC49, in the assay with SC27B, in the assay on TAB109, in the assay on TAB113, in the assay on TAB165 and with W2 was “inactive” in each case. Moreover, the Potency entry in the assay on MCC-13, in the assay on MKL-1, with MKL-2 and with UISO was “inactive” in each case. In addition, the max response was -6.42% (inactive) and -4.75% (inactive) with CRL-7250; -7.96% (inactive) in the assay with HaCat [1]; 12.3% (inactive) in the assay with KB-3-1; -3.77% (inactive) and 1.75% (inactive) in the assay on NIH3T3 [2]. The compound was called inactive with HaCat [1], in the assay with KB-3-1, in the assay with HACAT [3] (setting [5]) and in the assay on HEK293T (setting [5]). The Potency result with WaGa is “inactive and 13.2 µM (active)”.

Consider `CCN(CC)CCn1c(=O)c(Cc2ccc(OC)cc2)nc2ccccc21`, for which the max response in the assay with CRL-7250 is -4.28% (inactive); in the assay with HEK293, -12.9% (inactive); in the assay with HaCat [1], -7.99% (inactive); in the assay with KB-3-1 it was -9.16% (inactive). For the same compound, the compound was classed as inactive with KB-3-1, in the assay with NIH3T3 [2] and in the assay with NIH3T3 [4] (setting [5]). In addition, the Potency result in the assay with MCC-13, in the assay with MCC-26, with MKL-1, with MKL-2, with UISO and in the assay on WaGa was “inactive” throughout.
